Screens (PubChem BioAssay)
Most compounds without a hit are left out; they make up all but 2.1% or so of the library.
Calpain2 inh = calpain II (pig) inhibition; purified calpain II, fluorogenic peptide substrate, 30 min; actives 0.37% (n = 220,000); AID 1236; inhibition, % at 16 µM;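 active = inhibition above about 50%, limit read from the data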
Arbovirus anti = antivirals against arbovirus infection. arbovirus infection cell-based antiviral screen. actives 0.37% (n = 200,000). inhibition, % at 10 µM; in the data active = inhibition above about 30%
ROMK mod = human ROMK K+ channel modulation, primary screen; P48048; Tet-inducible ROMK, thallium flux fluorescence; actives lie on both sides; B-score at 10 µM; actives 2% (n = 130,000);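 active = signal ratio slope over the read window, or its plate-corrected B-score, at least 3 SD from the plate mean, either direction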;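 also: B-score of the F/F0 ratio slope over 7 to 12 s after thallium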
Target sequence (P48048 whole entry, looked up): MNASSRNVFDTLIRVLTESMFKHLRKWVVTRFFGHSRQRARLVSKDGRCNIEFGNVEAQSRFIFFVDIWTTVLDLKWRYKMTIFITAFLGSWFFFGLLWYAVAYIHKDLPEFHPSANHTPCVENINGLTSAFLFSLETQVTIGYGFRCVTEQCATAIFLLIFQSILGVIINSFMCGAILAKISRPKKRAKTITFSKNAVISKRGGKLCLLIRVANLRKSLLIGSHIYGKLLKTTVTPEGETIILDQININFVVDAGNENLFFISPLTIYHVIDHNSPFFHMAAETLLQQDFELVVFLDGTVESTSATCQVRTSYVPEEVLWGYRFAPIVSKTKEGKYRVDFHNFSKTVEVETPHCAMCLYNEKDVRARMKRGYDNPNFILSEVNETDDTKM
HMGR II inh = inhibitors of class II HMG-CoA reductase from Enterococcus faecalis. actives 0.41% (n = 190,000). inhibition, % at 10 µM. AID 1066. purified E. faecalis HMGR, NADPH absorbance 340 nm kinetic;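 active = inhibition above a set limit, the median over all tested compounds plus 3 SD, cut at about 9.5% in these data; inconclusive = no clear call, values can overlap the other calls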;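 also: enzyme runs in reverse so mevalonate oxidation gives rising NADPH absorbance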
HSV augment = increases HSV replication in cells; HSV replication augmentation in cells, fold increase; maximum fold increase; actives 0.005% (n = 220,000); AID 1956; in the data active = maximum fold increase above about 1.5; inconclusive = no clear call, values can overlap the other calls; tested in PC3 cells
ROMK retest = human ROMK channel modulation, retest confirmation; shares compounds with ROMK mod; ROMK thallium flux, fluorescence ratio; active compounds read low; normalized thallium flux (F/F0 slope) at 10 µM; actives 54% (n = 3,000);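 active = Flux at 10 µM at least 3 SD below or above vehicle control mean in one or both replicates; inconclusive = no clear call, values can overlap the other calls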
Each line names hits and unclear results; the compound was inactive in the other large screens (follow-up assays come after a bar, where shown); ! = not confirmed by another sample.

CCCCNC(=O)C1CCN(S(=O)(=O)c2c(C)noc2/C=C\c2ccc(OC)cc2)CC1	none (no result: ROMK mod) | ROMK retest inactive
O=C(COc1ccc(Cl)cc1[N+](=O)[O-])N1CCCCCC1	ROMK mod -1.8 | ROMK retest inconclusive
O=C(Nc1ccc([N+](=O)[O-])cc1)C1CC1(c1ccccc1)c1ccccc1 (configuration not stated)	none (no result: ROMK mod)
COc1cc(/C=C/C(=O)OCC(=O)NC2CC2)cc(S(=O)(=O)N2CCc3ccccc32)c1OC	ROMK mod -17.7 | ROMK retest inactive
S=C(NCCc1ccccc1)NC1CC2CCC(C1)N2Cc1ccccc1 (configuration not stated)	ROMK mod -2.3 | ROMK retest 0.057
CC(C)C(C)NC(=O)COC(=O)c1cc(S(=O)(=O)N(C)C)ccc1N1CCCC1 (configuration not stated)	none
COc1ccc(C2=CC(=O)OC3(CCCCC3)O2)cc1	ROMK mod -2.44 | ROMK retest 0.0622
N#Cc1cc2c(nc1Cl)CCCC2	none
Cc1ccc(Nc2nnns2)cc1C	ROMK mod -2.99 | ROMK retest inconclusive
COC(=O)c1ccc(C#Cc2ccccc2)o1	none (no result: Arbovirus anti, ROMK mod, HMGR II inh)
Cc1cc(-c2csc(NC(=O)c3cc4ccccc4o3)n2)c(C)n1C	none (no result: ROMK mod) | ROMK retest inconclusive
COc1ccccc1-c1nc2ccccc2nc1-c1ccccc1OC	none
CO/N=C\Cc1oc(=O)c(NC(=O)c2ccccc2)cc1C(=O)OC	none
CCC(=O)Nc1ccc(C(=O)NNC(=O)COc2cc(C)ccc2C)cc1	none (no result: ROMK mod)
Cc1ccc(C)c(-n2nnnc2Sc2nnnn2-c2ccccc2)c1	ROMK mod -4.6 | ROMK retest 0.058
COc1cc(/C=C(/C#N)C(=O)Nc2ccccc2)ccc1OCc1ccc(C(=O)O)cc1	ROMK mod -2.45 | ROMK retest 0.0532
CC(C)(CO)NCc1cccc(OCc2ccc(Cl)cc2)c1	none
O=C(NNC(=O)C1CC(c2cccnc2)=NO1)Nc1ccccc1F (configuration not stated)	none
COc1ccc(S(=O)(=O)NC(C)C(=O)O)cc1 (configuration not stated)	ROMK mod 1 | ROMK retest inactive
N#CC1=C(N)C(C#N)(C#N)C(c2ccc[nH]2)C2CCCC=C12 (configuration not stated)	ROMK mod -6.5 | ROMK retest 0.053
O=C1CSC(c2cccnc2)N1c1ccc(F)cc1 (configuration not stated)	none
Cc1[nH]n(-c2ccccc2)c(=O)c1C(C[N+](=O)[O-])c1ccc(Cl)cc1 (configuration not stated)	ROMK mod -2.97 | ROMK retest 0.061
COC(=O)[C@@]1(Cc2ccccc2)[C@@H]2C(=CC(=O)[C@H]2CC(=O)C(=O)N(C)C)CN1C(=O)c1ccccc1	ROMK mod -4.6 | ROMK retest 0.049
N#C/C(=C\c1cccc(Oc2ccccc2)c1)C(=O)N1CCOCC1	ROMK mod -7 | ROMK retest 0.036
CC(O)CNc1nc2ccccc2n1CC(=O)NC12CC3CC(CC(C3)C1)C2 (configuration not stated)	ROMK mod -2.7 | ROMK retest 0.066
O=C1NN(c2cccc(Br)c2)C(=O)/C1=C/c1ccc(-c2cc([N+](=O)[O-])ccc2O)o1	none (no result: Arbovirus anti, ROMK mod, HMGR II inh)
N#CC1=C(N)NC(SCc2ccccc2)=C(C#N)C12CCCC2	none
CC(O)CNc1nc2ccccc2n1CC(=O)NCC(F)(F)F (configuration not stated)	none (no result: HSV augment)
CCOc1cc(/C=C(\C#N)C(N)=O)ccc1OS(=O)(=O)c1ccccc1	ROMK mod -5 | ROMK retest 0.033
COc1ccc(C(=O)c2c(C)c3cc(C)ccc3n2CC(O)CN2CCOCC2)cc1 (configuration not stated)	none (no result: ROMK mod)
CC(C)=NNc1nc2c(c(=O)[nH]c(=O)n2C)n1CCc1ccccc1	ROMK mod -1.67 | ROMK retest inactive
COCCCNC(=O)c1c(N)n(/N=C/c2cccnc2)c2nc3ccccc3nc12	none (no result: HSV augment) | ROMK retest inconclusive
CC1=CC(C)C(/C=N/N=C(N)N)C(C)C1 (configuration not stated)	none (no result: Arbovirus anti, ROMK mod, HMGR II inh)
CC(=O)c1ccc(OCCCC(=O)NCC(c2ccco2)N(C)C)cc1 (configuration not stated)	none (no result: ROMK mod)
Cn1nc(C(F)(F)F)cc1C(=O)Nc1ccc(Cl)cc1	none (no result: Arbovirus anti, ROMK mod, HMGR II inh) | ROMK retest inactive
CCOc1cc2c(cc1OCC)C(c1ccccc1OC)OC(=O)C2 (configuration not stated)	none
O=C(O)c1cccc2c1C(=O)c1ccccc1C2=O	ROMK mod -2.4 | ROMK retest inactive
C/C(=N/N1CCN(Cc2cccc3ccccc23)CC1)c1ccco1	none (no result: Arbovirus anti, HMGR II inh)
Cc1sc2ncn(CC(=O)Nc3cccc(S(N)(=O)=O)c3)c(=O)c2c1-c1ccccc1	none (no result: Arbovirus anti, ROMK mod, HMGR II inh)
CCN(CC)S(=O)(=O)c1ccc(Cl)c(NC(=O)COC(=O)c2cccn2C)c1	ROMK mod 2.68 | ROMK retest inactive
O=C(O)c1cccc(NC(=S)NC(=O)c2ccc(-c3ccc(Cl)cc3)o2)c1	Arbovirus anti 35, ROMK mod 2.1 | ROMK retest inactive
Cc1ccc(CN2C3CCCC2CC(NC(=O)c2ccc(C)cc2)C3)cc1 (configuration not stated)	ROMK mod -2.75 | ROMK retest 0.0558
Cc1cc(C)c2cc(CN(Cc3ccco3)C(=S)NCC3CCCO3)c(=O)[nH]c2c1 (configuration not stated)	none
C=CCc1cccc2cc(C(=O)NC(C)(C)C)c(=O)oc12	ROMK mod 7.4 | ROMK retest inactive
COCCNc1ccc(N2C(=O)C3CCCCC3C2=O)cc1[N+](=O)[O-] (configuration not stated)	none
Cc1ccc(N2CCN(C(=O)CN3C(=O)c4ccccc4C3=O)CC2)cc1	ROMK mod 1.89 | ROMK retest inactive
NC1=NC(=O)/C(=C\c2cc([N+](=O)[O-])ccc2Cl)S1	ROMK mod -1.99 | ROMK retest 0.0657
COc1ccc(CCN(C)C(=O)CSc2nc3ncc(Cl)cc3[nH]2)cc1OC	none
CC1(C)CN(c2cccc(Br)c2)C1=O	ROMK mod 2.1 | ROMK retest inactive
COCCn1c(Cc2ccccc2)nnc1SCc1nc2ccccc2c(=O)[nH]1	none (no result: ROMK mod)
O=C1OCC2=C1C(c1ccc(F)cc1)CC(=O)N2c1ccccc1 (configuration not stated)	ROMK mod 3.1 | ROMK retest inactive
COc1ccc(Cn2c(O)c(/C=N/NC(=O)c3cccnc3)c3ccccc3c2=O)cc1	ROMK mod -5.5, HSV augment inconclusive | ROMK retest 0.0316
CCOc1cc(-c2cc(-c3ccc(N)cc3)nc(N)c2C#N)ccc1O	ROMK mod 4.98 | ROMK retest inactive
O=C(COc1ccccc1[N+](=O)[O-])Nc1cc(Cl)ccc1C(=O)O	none
O=C(Nc1ccc2c(c1)OCCO2)c1cc(-c2ccccc2)nc2ccccc12	none (no result: ROMK mod)
Cc1cc(C)nc(SCC(=O)N/N=C/c2cc(C)n(-c3ccccc3C)c2C)n1	ROMK mod 6.64 | ROMK retest 0.117
CN(C)S(=O)(=O)c1ccc(Cl)c(NC(=O)COC(=O)c2ccc(O)cc2)c1	none
Cc1cccc2sc(N(CCCN(C)C)C(=O)CN3C(=O)c4ccccc4C3=O)nc12	none
CCCCNC(=O)/C(C#N)=C/c1ccc(F)cc1F	ROMK mod -7.75 | ROMK retest 0.046
CC(C)(C)n1cnnc1Sc1ncccc1[N+](=O)[O-]	none (no result: Arbovirus anti, HMGR II inh)
Cc1ccc(Oc2c(C(N)=O)cc([N+](=O)[O-])cc2[N+](=O)[O-])cc1	ROMK mod -2.3 | ROMK retest 0.035
